Assay results published in PubChem BioAssay (Tox21).
Records with an inconclusive call do not appear. Entries that show only a call come without a potency. A number with no mark means an inactive call. Activity calls are given as the source filed them. Calls come from the whole dose curve.

What follows are molecules tested against 5-hydroxytryptamine receptor 2A (Homo sapiens) (UniProt P28223) (assay: 5-hydroxytryptamine receptor 2A (HTR2A) small molecule agonists, cell-based qHTS assay (AID 1963587; note: nearly all actives have a fitted effect of over 30% in size)). Conditions: HTR2A-CHO cells, calcium flux fluorescence, agonist mode; series mostly up to 76.8 µM.
Sequence of 5-hydroxytryptamine receptor 2A (Homo sapiens) (P28223 whole entry, looked up): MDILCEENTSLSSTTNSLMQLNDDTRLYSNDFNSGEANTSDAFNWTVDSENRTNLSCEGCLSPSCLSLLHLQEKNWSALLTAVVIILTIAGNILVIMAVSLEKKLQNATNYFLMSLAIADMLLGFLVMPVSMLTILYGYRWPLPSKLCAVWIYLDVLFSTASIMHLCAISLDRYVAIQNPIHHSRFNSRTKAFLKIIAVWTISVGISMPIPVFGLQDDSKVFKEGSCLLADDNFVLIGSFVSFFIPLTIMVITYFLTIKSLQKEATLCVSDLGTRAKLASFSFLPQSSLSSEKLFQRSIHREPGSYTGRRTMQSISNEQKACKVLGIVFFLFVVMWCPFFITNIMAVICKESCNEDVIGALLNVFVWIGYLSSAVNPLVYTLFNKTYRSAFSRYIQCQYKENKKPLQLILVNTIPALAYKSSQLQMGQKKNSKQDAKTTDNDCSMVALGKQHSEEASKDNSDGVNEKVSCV
Source text: National Center for Advancing Translational Sciences [NCATS]
Division of Preclinical Innovation [DPI]
U.S. Environmental Protection Agency [EPA]
National Institutes of Environmental Health Sciences [NIEHS]
National Toxicology Program [NTP]
U.S. Food and Drug Administration [FDA]
The HTR2A receptor is a subtype of the 5-HT2 receptor that belongs to the serotonin receptor family and is a G protein-coupled receptor (GPCR). The HTR2A-CHO cell line stably expressing human 5-hydroxytryptamine receptor 2A (HTR2A) can be used for screening agonists of interactions between 5-HT2 and its ligands. The HTR2A-CHO calcium flux assay is a homogeneous fluorescence-based assay for detecting the intracellular calcium level using FDSS kinetic plate reader system.
HTR2A-CHO cells were dispensed at 2000 cells/3uL/well in 1536-well black-clear bottom plates using a Multidrop Dispenser. After the assay plates were incubated at a 37 C/5% CO2 incubator for 18 h, 3 uL of Dye Loading Buffer was transferred to the assay plate by a Flying Reagent Dispenser. The assay plates were incubated at 37 C for 1h. For agonist mode, 23 nL of compounds dissolved in DMSO, positive controls or DMSO only was transferred to the assay plate by a pin tool. The fluorescence intensity in the plates was measured using FDSS 7000EX kinetic plate reader for 2 min at 1 sec intervals.
Potency is the fitted concentration of half-maximal effect.

SMILES | Potency | activation
CCCCCCC1CCC(=O)O1 (stereo not given) | inactive | 
CC(C)(C)C1=CC(=O)C=C(C(C)(C)C)C1=O | inactive | 
CC(CCO)CCCC(C)(C)O (stereo not given) | inactive | 
CCCC(CC)c1ccccc1 (stereo not given) | inactive | 
CC(C)C(C)C | inactive | 
CCOC(=O)CC(O)(CC(=O)OCC)C(=O)OCC | inactive | 
CC(=O)N(CC(O)CO)c1c(I)c(C(=O)NCCO)c(I)c(C(=O)NCC(O)CO)c1I (stereo not given) | inactive | 
Oc1cccc(-c2c3nc(c(-c4cccc(O)c4)c4ccc([nH]4)c(-c4cccc(O)c4)c4nc(c(-c5cccc(O)c5)c5ccc2[nH]5)CC4)C=C3)c1 | inactive | 
CCCCCOC(=O)c1ccc(O)cc1 | 35.1 µM (active) | 
CC(CSC(=O)c1ccccc1)C(=O)N1C[C@@H](Sc2ccccc2)C[C@H]1C(=O)O (stereo not given in full) |  | -7.52% [at 15.9 µM]
CCOc1ccc(NC(=O)CC(C)=O)cc1 | inactive | 
CN(C)c1ccc(C2(c3ccc(N(C)C)cc3)OC(=O)c3cc(N(C)C)ccc32)cc1 | inactive | 
O=C(CN1CCNCC1)NC1CCCCC1 | inactive | 
NC1=NCC2c3ccccc3Cc3ccccc3N12 (stereo not given) | inactive | 
C[C@H]1[C@@H](c2ccccc2)NC(=O)N1C | inactive | 
SC1CCCC1 | inactive | 
C/C=C(\C)C(C)=O | inactive | 
CCCC(=O)OCC | inactive | 
C[C@H](CCC(=O)O)[C@H]1CC[C@H]2[C@@H]3C(=O)C[C@@H]4CC(=O)CC[C@]4(C)[C@H]3CC(=O)[C@]12C | inactive | 
CC(C)C(=O)OCCc1ccccc1 | inactive | 

SMILES | Potency | activation
C=C(C)C(=O)OCCCCCCCCCC | inactive | 
OCCN1CCOCC1 | inactive | 
Cc1ccc(NC=O)c(C)c1 | inactive | 
Cc1ccc(O)c2ncccc12 | inactive | 
C=CC(=O)OCCn1c(=O)n(CCOC(=O)C=C)c(=O)n(CCOC(=O)C=C)c1=O | inactive | 
C[C@]12CCC(=O)C=C1[C@@H]1C[C@@H]1[C@H]1[C@@H]3[C@@H]4C[C@@H]4[C@@]4(CCC(=O)O4)[C@@]3(C)CC[C@@H]12 | inactive | 
CC(C)CCCCCCN | inactive | 
CCCCC(CC)CNC(=O)CC(C)OC(=O)CCC(=O)O (stereo not given) | inactive | 
N#CCCOCCC#N | inactive | 
CC1=CC(C)C(C=O)C(C)C1 (stereo not given) | inactive | 
C=CC(=C)CCCC(C)(C)OC(C)=O | inactive | 
FC(F)(Cl)C(F)(Cl)Cl | inactive | 
CCn1ccc(NS(=O)(=O)c2ccc(N)cc2)nc1=O | inactive | 
CC(CCc1ccc2c(c1)OCO2)NN (stereo not given) | inactive | 
COC1CCC=CO1 (stereo not given) | inactive | 
Clc1sc(Cl)c(Cl)c1Cl | inactive | 
Oc1ccc2ccccc2c1 | inactive | 
CC(=O)c1ccc(C)cc1 | inactive | 
CCC(Cl)C(Cl)C(Cl)CC(Cl)C(Cl)C(C)Cl (stereo not given) | inactive | 
OC(CCN1CCCCC1)(c1ccccc1)C1CC2C=CC1C2 (stereo not given) | inactive | 
